{"source": "PubChem BioAssay (EPA / NIEHS)", "note": "Inconclusive results are not listed. The source made the active and inactive calls. How the source made its calls: active means hit-call score of the fitted dose curve at least 0.9, where 1 is the maximum; inconclusive means response in the unintended direction; inactive means score below 0.9."}
{"biological_target": "zebrafish Thyroid Hormone Receptor beta (TRb), thrb (gene 30607) (UniProt Q9PVE4)", "sequence (Q9PVE4 whole entry, looked up, the tested form may be a part)": "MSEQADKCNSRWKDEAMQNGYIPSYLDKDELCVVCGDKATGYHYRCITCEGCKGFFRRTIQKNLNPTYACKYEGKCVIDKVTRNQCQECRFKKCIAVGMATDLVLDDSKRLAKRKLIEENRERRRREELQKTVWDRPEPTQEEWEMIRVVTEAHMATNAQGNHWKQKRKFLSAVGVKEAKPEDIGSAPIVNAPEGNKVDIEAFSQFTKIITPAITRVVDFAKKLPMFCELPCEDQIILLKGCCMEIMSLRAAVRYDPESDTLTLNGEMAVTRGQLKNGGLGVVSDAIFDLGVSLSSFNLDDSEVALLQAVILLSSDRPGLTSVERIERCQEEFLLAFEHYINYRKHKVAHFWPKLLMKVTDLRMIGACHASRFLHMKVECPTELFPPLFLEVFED", "experiment": "ATG_zfTRb_XSP2: Attagene TRANS-FACTORIAL Multi-Species (XSP1) HepG2 Assay for zebrafish Thyroid Hormone Receptor beta (TRb) (AID 2283836);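 on AC50: potency for induction of reporter signal above DMSO so agonist direction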", "outline": "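Fluorescence of labelled reporter cDNA fragments, separated by capillary electrophoresis, gives mRNA induction from exogenous NR-Gal4 chimeras in transiently transfected HepG2 cells after 24 h dosing; 3 nM 6-alpha-fluorotestosterone and 1.5 nM norgestrel included in the run.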"}
{"compound": "CC(=O)O[C@]1(C(C)=O)CC[C@H]2[C@@H]3C=C(Cl)C4=CC(=O)[C@@H]5C[C@@H]5[C@]4(C)[C@H]3CC[C@@]21C", "outcome": "inactive"}
{"compound": "CCN(CC)CCOc1ccc(C(=C(Cl)c2ccccc2)c2ccccc2)cc1", "outcome": "inactive"}
{"compound": "Cc1c(C)c2c(c(C)c1O)CCC(C)(COc1ccc(CC3SC(=O)NC3=O)cc1)O2", "note": "(configuration not stated)", "AC50": "2.66 µM (active)"}
{"compound": "CC(=O)[C@@]1(O)CC[C@H]2[C@@H]3CCC4=CC(=O)CC[C@]4(C)[C@H]3CC[C@@]21C", "outcome": "inactive"}
{"tested_on": "Sodium/Iodide Symporter (NIS), SLC5A5 (gene 6528)", "experiment": "CPHEA_Stoker_NIS_Inhibition_RAIU: CPHEA's Radioactive Iodide Uptake (RAIU) Assay for Sodium/Iodide Symporter (NIS) Inhibition, Stoker and Laws Labs (AID 2283841)", "outline": "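Test chemicals, six concentrations from 0.001 to 100uM in 0.5% DMSO, were co-incubated with carrier-free 125I (final 329pM) on hNIS-HEK293T-EPA monolayers in pH 7.4 HEPES-buffered HBSS. Plates stood 2 hours at room temperature, then were washed cold and counted.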"}
{"compound": "CC(=O)O[C@]1(C(C)=O)CC[C@H]2[C@@H]3C=C(Cl)C4=CC(=O)[C@@H]5C[C@@H]5[C@]4(C)[C@H]3CC[C@@]21C", "outcome": "inactive"}
{"compound": "CCCCCCCCCCCCCCOS(=O)(=O)O", "outcome": "inactive"}
{"compound": "CCN(CC)CCOc1ccc(C(=C(Cl)c2ccccc2)c2ccccc2)cc1", "outcome": "inactive"}
{"compound": "CCCCCCC(CCCCCCCCCCC(=O)OCC(COC(C)=O)OC(C)=O)OC(C)=O", "note": "(configuration not stated)", "outcome": "inactive"}
{"compound": "Cc1c(C)c2c(c(C)c1O)CCC(C)(COc1ccc(CC3SC(=O)NC3=O)cc1)O2", "note": "(configuration not stated)", "AC50": "50 µM (active)"}
{"compound": "O=Cc1ccccc1C=O", "outcome": "inactive"}
{"compound": "CN(C)CCCN1c2ccccc2Sc2ccc(Cl)cc21", "outcome": "inactive"}
{"compound": "CC(COCC(C)OC(=O)c1ccccc1)OC(=O)c1ccccc1", "note": "(configuration not stated)", "outcome": "inactive"}
{"compound": "CC(=O)OCC(COC(C)=O)OC(C)=O", "outcome": "inactive"}
{"compound": "O=C1OC(c2ccc(O)cc2)(c2ccc(O)cc2)c2ccccc21", "AC50": "0.722 µM (active)"}
{"compound": "Cc1ccc(-c2cc(C(F)(F)F)nn2-c2ccc(S(N)(=O)=O)cc2)cc1", "outcome": "inactive"}
{"compound": "O=C(Oc1ccccc1)c1cccc(C(=O)Oc2ccccc2)c1", "outcome": "inactive"}
{"compound": "CCC(C)N(C)C(=O)c1cc2ccccc2c(-c2ccccc2Cl)n1", "note": "(configuration not stated)", "AC50": "30 µM (active)"}
